High-throughput results from PubChem.
A selection: hits, their analogues and other compounds. The true share with any hit is near 11%.
JMJD2A Tudor inh – qHTS Assay for Inhibitors of JMJD2A-Tudor Domain; Lysine-specific demethylase 4A (Homo sapiens), O75164; AlphaScreen JMJD2A-Tudor / H3K4me3 peptide binding; Potency, µM (top dose mostly 114 µM), for inactives: at the highest dose activity change, negative = inhibition, usual class: inhibitors; actives 4.4% (n = 390,000); note: potency is the fitted concentration of half-maximal effect; % is set by controls: 0 for no effect and ±100 for the full control effect; nearly all actives have a fitted effect of over 50% in size
G9a block – qHTS Assay for Inhibitors of Histone Lysine Methyltransferase G9a; G9a H3K9 monomethylation, AlphaScreen, 2 h; actives 8.8% (n = 350,000); AID 504332, 2011; Histone-lysine N-methyltransferase EHMT2 (Homo sapiens), Q96KQ7; Potency, µM (top dose mostly 102 µM), for the others: at the highest dose activity, negative = inhibition, hits mostly inhibitors; note: potency is the fitted concentration of half-maximal effect; % is set by controls: 0 for no effect and ±100 for the full control effect; nearly all actives have a fitted effect of over 75% in size
Target sequence (Q96KQ7 913-1193 limits assumed): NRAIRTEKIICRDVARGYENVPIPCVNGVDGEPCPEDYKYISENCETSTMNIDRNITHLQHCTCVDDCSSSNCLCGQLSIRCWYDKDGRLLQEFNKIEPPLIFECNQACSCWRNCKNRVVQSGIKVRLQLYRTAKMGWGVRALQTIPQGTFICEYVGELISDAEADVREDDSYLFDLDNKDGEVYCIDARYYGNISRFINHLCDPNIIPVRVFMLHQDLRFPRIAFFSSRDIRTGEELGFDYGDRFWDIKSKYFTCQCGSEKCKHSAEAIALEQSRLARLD
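AlphaScreen detection with an anti-monomethyl H3K9 antibody quantified product after a 2 h room-temperature reaction containing 500 nM biotinylated H3K9 peptide, 20 µM SAM and 20 nM enzyme, which had been preincubated 15 min with compound.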
PI5P4Ka inh – qHTS for Inhibitors of phosphatidylinositol 5-phosphate 4-kinase (PI5P4K); Phosphatidylinositol 5-phosphate 4-kinase type-2 alpha (Homo sapiens), P48426; PI5P4Kalpha enzyme, ADP-Glo luminescence, 60 min; hits give low values; max response, %; actives 1.2% (n = 330,000); AID 652105, 2013; active = max response of -50% or lower; inconclusive = between -30% and -50%; inactive = -30% or higher; note: value at the top dose of about 77 µM; % is set by controls: 0 for no effect and ±100 for the full control effect
Target sequence (P48426 whole entry, looked up): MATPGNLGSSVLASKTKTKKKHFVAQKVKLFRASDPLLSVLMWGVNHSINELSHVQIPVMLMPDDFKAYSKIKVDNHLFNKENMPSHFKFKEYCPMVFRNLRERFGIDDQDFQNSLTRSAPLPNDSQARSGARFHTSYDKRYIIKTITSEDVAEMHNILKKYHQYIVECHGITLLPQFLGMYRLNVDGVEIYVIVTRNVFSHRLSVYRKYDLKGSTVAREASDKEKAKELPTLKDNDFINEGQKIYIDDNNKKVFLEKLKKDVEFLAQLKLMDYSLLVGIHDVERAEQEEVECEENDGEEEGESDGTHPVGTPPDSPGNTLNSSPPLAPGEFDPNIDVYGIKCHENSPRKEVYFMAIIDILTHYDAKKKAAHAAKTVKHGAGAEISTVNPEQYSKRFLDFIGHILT
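Human PI5P4Kalpha with substrate in 0.038 M HEPES pH 7.4, 0.28 mM EGTA, 0.1% CHAPS, 5% DMSO; reaction started with 5 microM ATP (final), 60 min at room temperature. ADP formed read by ADP-Glo luminescence.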
BAZ2B inh – qHTS Assay for Inhibitors of BAZ2B | AlphaScreen BAZ2B-H3K14Ac peptide displacement | Potency, µM (series often up to 114 µM), without a hit: at the top dose activity change, negative = inhibition, actives largely listed as inhibitors | actives 4.4% (n = 360,000) | AID 504333, 2011; note: potency is the fitted concentration of half-maximal effect; % is set by controls: 0 for no effect and ±100 for the full control effect; nearly all actives have a fitted effect of over 60% in size
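AlphaScreen displacement: compounds (up to 110uM) incubated 30 min at room temperature with a preformed 50 nM BAZ2B/50 nM biotinylated H3K14Ac peptide complex in PBS pH 7.4 with Tween-20. Donor and acceptor beads at 10 ug/mL final added, 20 min light-protected before reading.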
L3MBTL1 block – qHTS Assay for the Inhibitors of L3MBTL1 | Lethal(3)malignant brain tumor-like protein 1 (Homo sapiens), Q9Y468 | AlphaScreen L3MBTL1–H3K9me1 peptide binding | Potency, µM (series often up to 57.1 µM), for the others: at the top dose activity, negative = inhibition, hits mostly inhibitors | actives 0.66% (n = 230,000) | AID 485360, 2010; note: potency is the fitted concentration of half-maximal effect; % is set by controls: 0 for no effect and ±100 for the full control effect; nearly all actives have a fitted effect of over 60% in size
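Read-out is AlphaScreen signal from streptavidin donor and nickel chelate acceptor beads (10 ug/mL final each) bridging L3MBTL1 (50 nM) and biotinylated K9-monomethylated H3(1-15) peptide (75 nM), after 30 min compound exposure at room temperature.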
HP1b chromo inh – HTS for Inhibitors of HP1-beta Chromodomain Interactions with Methylated Histone Tails | AlphaScreen HP1-beta / biotin-H3K9me3 peptide binding | actives 0.56% (n = 390,000) | AID 540317, 2011 | Potency, µM (top dose mostly 114 µM), for the others: top-dose activity change, negative = inhibition, hits mostly inhibitors; note: potency is the fitted concentration of half-maximal effect; nearly all actives have a fitted effect of over 70% in size
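Compound inhibition of the preformed complex between 50 nM HP1-beta and 50 nM biotinylated H3K9me3 peptide was read by AlphaScreen. Buffer was PBS pH 7.4 with 0.01% Tween-20. Incubations ran 30 min at room temperature, with 10 ug/mL donor/acceptor beads.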
Starred values were filed as active, the others as inactive; ? = inconclusive; · = not tested or not shown; [ ] = remark or other dose. Unless noted, calls come from the whole dose curve; as a rule, active = well fitted inhibition curve with a large enough effect; inconclusive = small, poorly fitted or top-dose-only effect; inactive = no such curve, though single readings can be large or run the other way.

SMILES	JMJD2A Tudor inh	G9a block	PI5P4Ka inh	BAZ2B inh	L3MBTL1 block	HP1b chromo inh
O=C(NNS(=O)(=O)c1ccccc1[N+](=O)[O-])c1cccnc1	4%[11.4 µM]	·	-5	?	·	7%
CCNc1ncc2nc(-c3ccc(F)cc3)c(=O)n(Cc3ccc(F)cc3)c2n1	·	4%[0.501 µM]	·	·	·	·
CCOC(=O)/C=C1\CC(C(=O)OCC)Oc2c(OC)cccc21 (configuration not stated)	?	32µM*	?	·	7%	22%
O=C(NCCSc1c[nH]c2ccccc12)c1ccco1	-4%	71µM*	-2	3%	?	35%
CN1CCc2c(sc3c2C(=O)NC(c2ccccc2)N3)C1 (configuration not stated)	-22%	40µM*	-10	-1%	-4%	0%
O=C(CSc1c2c(nc3cc(Cl)ccc13)CCCC2)N1CCN(c2ccccc2F)CC1	-12%	-3%[59 µM]	·	-16%	·	34%
Cc1ccc(/C=C/C(=O)N2CCN(c3ncccn3)CC2)o1	28µM*	4µM*	?	-8%	-19%	?
C/C(=N\NC(=O)Cc1c[nH]c2ccccc12)c1ccc2ccccc2c1	?	-27%	-53*	?	-25%	-29%
O=C(CN(CCc1ccccc1)S(=O)(=O)c1ccc(Br)cc1)NCc1ccc(Cl)cc1	14µM*	?	·	?	·	8%
O=C(Nc1ccc(F)cc1F)C1CCN(c2ncccn2)CC1	-10%	0%[59 µM]	·	-8%	·	31%
CNC(=S)N(Cc1ccc(OC)cc1)C1CC(=O)N(c2ccc(C(=O)OC)cc2)C1=O (configuration not stated)	·	40µM*	·	12%	5%	·
N#Cc1ccccc1NC(=O)CSc1nnc(N)s1	-7%	?	·	-2%	·	46%
CC1CCN(C(=O)Cn2cc(SCC(=O)Nc3ccccc3C(F)(F)F)c3ccccc32)CC1	-29%	-5%[59 µM]	·	3%	·	43%
N#C/C(=C/c1cn(CC(=O)O)c2ccccc12)C(=O)Nc1ccccc1	-7%	?	-1	-28%	-9%	15%
C=C(CCC12O[C@H](C(=O)O)[C@@](O)(C(=O)O)[C@](C(=O)O)(O1)[C@H](OC(=O)/C=C/[C@@H](C)C[C@@H](C)CC)[C@H]2O)[C@@H](OC(C)=O)[C@H](C)Cc1ccccc1	·	33%[59 µM]	·	·	·	·
O=c1oc2ccc(Cl)cc2nc1/C=C(\O)c1ccco1	89µM*	8.9µM*	-6	35µM*	·	21%
COc1ccccc1C1CCN(c2cc(O)ccc2[N+](=O)[O-])CC1	50µM*	·	-10	25µM*	-27%	?
O=C(NCCc1ccccc1Cl)c1ccc2c(=O)n(-c3ccccc3)c(=O)[nH]c2c1	-19%	-8%[59 µM]	·	-3%	·	12%
Cc1c(C(=O)Nc2cccc(C(F)(F)F)c2)oc2ccc(S(=O)(=O)N(C)C3CCCCC3)cc12	-5%	4%[59 µM]	·	3%	·	28%
CCC(=O)NC(=S)Nc1ccccc1C(=O)OC	-12%	?	3	5%	2%	19%
CCN(CC)S(=O)(=O)c1cc(NC(=O)C(C)N2CCc3ccccc32)ccc1C (configuration not stated)	?	25µM*	9	·	?	-13%
Cc1ccnc(Nc2nc(-c3ccc(O)cc3)cs2)c1	?	?	-7	?	-4%	-14%
CC(C)(C)C(=O)OCCNc1nc(-c2cccs2)nc2ccccc12	-9%	·	·	·	·	53%
Cc1ccc(/C=N\NC(=O)Cn2nnc3ccccc32)o1	-8%	89µM*	-2	0%	·	33%
Cc1cccc(NS(=O)(=O)c2c(C)nc3sccn3c2=O)c1C	-8%	-32%[59 µM]	·	-14%	·	36%
SMILES	JMJD2A Tudor inh	G9a block	PI5P4Ka inh	BAZ2B inh	L3MBTL1 block	HP1b chromo inh
COCCCNC(=O)C(=O)NCC(c1ccc2c(c1)OCO2)N1CCOCC1 (configuration not stated)	-17%	4%[59 µM]	·	-2%	·	12%[57 µM]
CCCCOC(=O)c1ccc(Nc2ncnc3[nH]ncc23)cc1	-14%	-5%[59 µM]	·	-3%	·	18%
O=C(c1cccs1)c1cn(CCOc2ccccc2Cl)c2ccccc12	-5%	1%[59 µM]	·	0%	·	40%
Cc1ccc2c(c1)C(=O)C1(O)CCN(c3ccccc3)C1=N2 (configuration not stated)	·	15%[59 µM]	·	·	·	·
O=C(CC(Nc1cccc(Cl)c1Cl)C(=O)OCC(=O)c1cccs1)c1ccccc1 (configuration not stated)	-9%	14%[59 µM]	8	7%	0%	31%
Cc1cc(C(=O)OCC(=O)Nc2sc3c(c2C#N)CCC(C)C3)c2ccccc2n1 (configuration not stated)	-34%	45µM*	-1	-38%	?	-2%
C[C@@]12CC[C@H]3OC(=O)C=C3C1CC[C@@]13CC(CCC12)[C@](CO)(O[C@H]1O[C@H](CO)[C@@H](O)[C@H](O)[C@H]1O)C3 (some centres not stated)	4%	4%[12.7 µM]	4	-11%	1%	38%
Cc1coc2c1c(C)cc1oc(=O)c(CC(=O)N[C@@H](CC(C)C)C(=O)O)c(C)c12	-29%	50µM*	-27	2%	·	18%
O=C(CN1CCN(C(=O)c2ccco2)CC1)Nc1ccc(Cl)c(S(=O)(=O)N2CCOCC2)c1	-5%	56µM*	2	·	·	24%
COC(=O)C[C@H](NC(=O)[C@H](C)NC(=O)[C@@H](NC(=O)OCc1ccccc1)C(C)C)C(=O)CF	·	37%[59 µM]	·	·	·	·
O=C1c2ccccc2NC(c2ccccc2OCc2ccccc2)N1Cc1ccco1 (configuration not stated)	-10%[57.1 µM]	·	·	·	·	12%[57 µM]
CCCCn1c(N)c(N(CCOC)C(=O)C2CC(=O)N(Cc3ccc(C)cc3)C2)c(=O)[nH]c1=O (configuration not stated)	-7%	50µM*	-6	-2%	9%	24%
CCN(CC)S(=O)(=O)c1ccc(NN=C2CCN(C(C)C)CC2)c([N+](=O)[O-])c1	?	45µM*	4	?	?	-28%
Cc1ccc(-n2nc(CO)c(C(=O)NCc3cccnc3)n2)cc1C	-9%	2%[59 µM]	·	-11%	·	19%
CC(=O)OC[C@H]1O[C@@H](O/N=C/[C@@H](C)[C@H](OCc2ccccc2)C(C)C)[C@H](OC(C)=O)[C@@H](OC(C)=O)[C@@H]1OC(C)=O	·	50µM*	·	-9%	-6%	·
CCC(C)NCCCOc1c(C)cc(C)cc1Br (configuration not stated)	?	8.9µM*	-4	79µM*	-4%	-36%
CCNS(=O)(=O)c1ccc(CCC(=O)NCc2cccnc2)cc1	4%	-8%	7	-9%	·	45%
C/C(=N\Nc1cccc(Cl)c1)c1ccc(-n2ccnc2)cc1	?	7.9µM*	-10	?	-4%	5%
